Hit rate of the full screen: of about 69,000 compounds, about 8,600 (12%) showed an effect of 50% or more. The sample holds strong results, similar compounds and a random draw of the others, so the mix is not that of the screen.
test system: Plasmodium berghei; experiment: Screen against P. berghei liver stage (PbLuc), transformed with Luciferase, at 10uM; type: functional, HepG2; conditions: tested at 10 uM

Compound | INHIBITION [%]
CCC(CC)NC(=O)c1ccc2nnc(C3CCN(S(C)(=O)=O)C3)n2c1 (stereo unspecified) | -1.26
O=C(Nc1ccccn1)c1cncc(C2CCNCC2)n1 | -35.5
CC(C)=CCN1C[C@@H]2CC[C@H]1CN(C(=O)c1ccc(S(N)(=O)=O)cc1)C2 | 39.4
O=C(NCCO)c1sc2ncccc2c1C1CNCCO1 (stereo unspecified) | 9.98
O=C(O)CC(NC(=O)CCCc1cccs1)c1ccc(F)cc1 (stereo unspecified) | 18.4
Cn1ccnc1CN1C[C@@H]2OCCN(c3ncccn3)[C@@H]2C1 | 28.7
O=S(=O)(c1cccs1)N1CCCC(c2nccs2)C1 (stereo unspecified) | -27.4
O=C1Nc2ccccc2/C1=C1\CCCCCN1 | -2.09
c1ccc(-c2nnc([C@H]3CCN(C4CCOCC4)C3)o2)cc1 | 18.4
Cn1cc(-c2cnc(N3CCCC3)nc2)cc1C(=O)O | -50.8
FC(F)Oc1ccccc1CNCc1cc(Br)c2c(c1)OCO2 | 58.6
Cc1ccc(C(N)=O)c(N2Cc3cnc(C(C)(C)C)nc3C2)n1 | 17.1
CCN1CCN(Cc2nc(Cc3ccccc3)n[nH]2)CC1 | -7.17
COCCNc1ncc(-c2cccc(OC)c2)c(-c2nccn2C)n1 | 3.48
O=C(c1nc(Cc2c[nH]c3ccccc23)no1)N1CCOCC1 | 29.9
Cc1sc2nc(C(F)(F)F)nc(N3CCCN(C)CC3)c2c1C | 53.9
O=C(NC1CCCC1)c1cc(Cn2cnc3ccccc32)on1 | 5.8
CNCC(=O)N1CC(c2cc(Nc3ncccn3)nc(C)n2)C1 | 29.6
CN(CCCc1cnn(C)c1)Cc1cc2n(n1)CCNC2 | 52.6
CNC(=O)[C@@H]1C[C@H]2CN(c3ncccn3)C[C@H]2N1C(C)C | 24.6
O=C1CC[C@H]2CN(Cc3ccc(Cl)s3)CC[C@H]2N1CCc1c[nH]cn1 | 78.5
CC(c1ccccc1)N(C)C(=O)Cn1cc(NC(=O)C(C)(C)C)cn1 (stereo unspecified) | -41.1
CSCc1cc(F)ccc1CNCc1cccc(O)c1 | 5.15

Compound | INHIBITION [%]
O=S(=O)(c1ccccc1)N1C[C@@H]2CCCCN(Cc3cccs3)[C@@H]2C1 | 11.8
O=C(NCc1cc[nH]n1)N1CCC(Oc2ccccc2Cl)CC1 | 50.2
Cc1ccc(NC2COC3(CCN(CC(C)C)CC3)C2)nn1 (stereo unspecified) | 46.7
CCS(=O)(=O)N1CCOCC2(CCN(c3ccccn3)C2)C1 (stereo unspecified) | 11.4
Cc1nc(CC(=O)N2CCC(c3nn(C)c4ncccc34)CC2)cs1 | 26.8
CN(C)Cc1ccnc(C2CN(CCCc3ccccc3)CCO2)n1 (stereo unspecified) | 42.6
COCCNC(=O)Nc1ccc(-n2cncn2)c(F)c1 | 58.2
CC(C)CNC(=O)c1cn(C(C)C)cc2c(=O)[nH]nc1-2 | 36.8
COc1cc(Oc2ccc(C(N)=O)cn2)ccc1CN1CCCC1 | -0.27
O=C(NCc1ccc(-n2cncn2)nc1)c1cc[nH]n1 | 17.9
CN1CCOC(CN(C(=O)CC2CCCC2)c2nccs2)C1 (stereo unspecified) | 55.5
O=C1CC2(CCSC2)C(=O)N1Cc1coc(-c2cccc(F)c2)n1 (stereo unspecified) | 3.03
COC(=O)C(C)N(Cc1cc(C)on1)C1CC1 (stereo unspecified) | 52.2
Fc1cnc(N2CCCC3(CCN(Cc4ccco4)C3)C2)nc1 (stereo unspecified) | -3.88
Cc1cccc(N2CCN(Cc3nc(CC4CC4)no3)CC2)n1 | 32.7
CC(C)N1CCOC(Cc2nn3c(Cc4ccccc4)nnc3s2)C1 (stereo unspecified) | 45.5
C[C@]1(O)CN(CC(=O)N2CCCC2)CC[C@@H]1Oc1cccc(F)c1 | 41.2
CN1CCCC1c1ccc(C(=O)N2CCc3ccccc3C2)s1 (stereo unspecified) | 66.9
Cc1noc(C)c1-c1ccc(C2CCCN2C(=O)Cn2ccnc2)nc1 (stereo unspecified) | 53.2
Cn1cc(S(=O)(=O)Nc2c(F)cccc2N2CCCC2)cn1 | -11.9
Cc1nocc1C(=O)N1CCCC2(CCN(c3ccsc3)C2=O)C1 (stereo unspecified) | -107
CC(=O)c1ccc(-n2ccc3nc(N4CCCC4)ncc3c2=O)cc1 | -82.2
CN1Cc2c(C(=O)Nc3cccnc3)ncn2-c2ccccc2S1(=O)=O | 45.1

Compound | INHIBITION [%]
CC(C)NC(=O)N1CCC2(CC1)CN(C(=O)NC(C)C)CCO2 | 11.8
COC(=O)CCN(C)Cc1cc(Br)cs1 | 60.2
CN1CCN(C(=O)CCCc2ccccc2)CC(O)(Cn2cccn2)C1 (stereo unspecified) | 26.65
O=S(=O)(C1CC1)N1CCC2(COCc3cnc(NCC4CC4)nc32)C1 (stereo unspecified) | 57.4
CCS(=O)(=O)N1CCc2ccc(NC(=O)NC3CCCCC3)cc21 | 8.41
CC(C)C(NC(=O)NCCNc1ccccn1)c1cccs1 (stereo unspecified) | 50.4
CC(=O)Nc1cccc2c1ccn2CC(=O)Nc1nc[nH]n1 | 21.5
Fc1cccc(CN2CCC(c3noc(-c4ccncc4)n3)CC2)c1F | 28.5
Cn1ccnc1CN(CCCO)CC(F)(F)F | 54.8
COCCN1C(=O)CCC12CCCN(C(=O)CC1CC1)CC2 (stereo unspecified) | -15.9
CCc1nccn1C1CCCN(C(=O)c2ccn(C)c(=O)c2)C1 (stereo unspecified) | 2.9
Cc1csc(N2CCN(Cc3cnc4c(c3)c(C)nn4C)CC2)n1 | 24
OC(COc1ccccc1)CN1CCN(c2nccs2)CC1 (stereo unspecified) | 27.7
CNC(=O)c1sccc1S(=O)(=O)NC | 46.6
COc1ccc(C(=O)N2C[C@@H](C)[C@@](C)(O)C2)cc1N1CCOCC1 | -4.92
CC(=O)N1CCC2(CC1)CCN(C(=O)c1cccc(C(F)(F)F)c1)C2 | 55.5
CCc1ncc(CN2CCC(O)(c3ccccc3F)CC2)cn1 | 18.2
O=C(c1cc2c(F)cccc2[nH]1)N1CCCCC1Cn1cccn1 (stereo unspecified) | -4.94
CC(=O)N1Cc2ccccc2CC2(CCCCN2C)C1 (stereo unspecified) | 42.4
CN1CCN(C(CNC(=O)CCn2cccn2)c2cccs2)CC1 (stereo unspecified) | 31.2
Cc1cncc(NC(=O)c2ccc(CN3CCC(CO)CC3)cc2)c1 | -12.4
O=c1c2sccc2nc2n1CCN(Cc1ccccc1C(F)(F)F)CC2 | 92.9
COc1c(C)cnc(CN2CCCCC2Cn2nc(C)nc2C)c1C (stereo unspecified) | 6.14

Compound | INHIBITION [%]
Cc1[nH]ccc1C(=O)Nc1cccc(CN2CCC(CO)CC2)c1 | 25.3
Cc1ccc(C(=O)N2CC(Oc3ccccc3C)C2)s1 | 18.4
COC(=O)c1cc2c(OC)c(C)c(OC)cc2[nH]1 | -1.45
CC(C)(C)NC(=O)NCc1cnn2ccccc12 | 35.2
CC(=O)c1ccc(CN2CC(Oc3ccccc3C)C2)cc1 | 52
CN(Cc1ccccc1)CC(C)(C)NC(=O)c1ccon1 | 38.7
O=C(CN1CCCCC1)Nc1ncc(Br)cc1Br | 27.8
O=C(c1cc(C2CC2)on1)N1C[C@@H]2COC[C@]2(COc2cccnc2)C1 | 72
O=C(CN(C1=NCCCCC1)c1ccc(Cl)cc1)c1ccccc1 | 59.8
CN(Cc1nnc(C2CC2)n1C)C1CCN(CCc2ccncc2)C1 (stereo unspecified) | -11.2
Cn1c(C(=O)NC2CCCC2)nc2c1CCN(Cc1ccccc1)C2 | -18.5
CC1CN(C)CCN1C(=O)Nc1nc(-c2cccn2C)cs1 (stereo unspecified) | 47
Cc1cc(COc2ccc(OC3CCCCNC3=O)cc2)on1 (stereo unspecified) | -26.1
O=C(C1CCCN(Cc2cccc(F)c2)C1)N1CCc2sccc2C1 (stereo unspecified) | 14.1
O=C(NC1CC1)N1CCN(c2cnccn2)CC1 | -11.4
Cc1nc(COCc2cnc3n2CCN(CC2CCC2)C3C)cs1 (stereo unspecified) | 50.2
NC(=O)c1c(NC(=O)C2CCCO2)sc2c1CCc1ccccc1-2 (stereo unspecified) | -57.9
Cc1nn(C)c(N(C)C)c1CNCCC(=O)NC1CCCCC1 | 49.8
C[C@]1(O)CN(Cc2cccc(C(=O)O)c2)CC[C@@H]1Oc1cccc(F)c1 | 17.4
CCC(CN1CCOCC1)NC(=O)Cc1c(C)[nH]c2cc(C)cc(C)c12 (stereo unspecified) | 6.32
Cc1nc(CN2CCCn3c(nc(Cn4ccnc4)cc3=O)C2)cs1 | -16.6
CC(C)c1noc(CN2CCN(C(=O)OC(C)(C)C)C(C)C2)n1 (stereo unspecified) | 33.6
COCC[C@]1(O)CCN(C(=O)C2CCN(C3CCCC3)CC2)C[C@H]1C | 9.63

Compound | INHIBITION [%]
COCCn1ccc2c(NC(=O)c3n[nH]c4c3CCCC4)cccc21 | 14.8
CC(C)n1cc(C(=O)NCCc2cn3ccsc3n2)cn1 | 8.48
CS(=O)(=O)NCC1CCCN(C(=O)Nc2ccccc2Cl)C1 (stereo unspecified) | 9.48
O=C1CCNc2ncc(-c3cccc(Cl)c3)cc2CN1C1CC1 | 2.55
Cc1cc2ccccc2n1CC(=O)NC(C)C(=O)N1CCOCC1 (stereo unspecified) | -7.83
O=C(NC1CC1)N1CCc2ncc(CN3CCOCC3)n2CC1 | 15.9
CCN1C(=O)CC[C@@H]2[C@H]1CCN2S(=O)(=O)Cc1ccc(C)cc1 | 45.2
c1ccc(Cc2nc(CNCCn3cccn3)cs2)cc1 | 21.5
CC(=O)NCC(=O)N1CCn2cc(CN3CCN(C)CC3)nc2C1 | 43.5
Cc1cccc(CN2CCN3C(=O)NC[C@H]3C2)n1 | -27.5
O=C(NCCc1coc(-c2ccc(F)cc2)n1)NC1CCC(O)CC1 (stereo unspecified) | 54.6
Cc1nc(CN2C[C@@H]3CCCO[C@@H]3[C@H](NC(=O)CC3CC3)C2)cs1 | 47.9
CN(C)C(=O)N1C[C@H]2CC[C@@H](C1)N(C(=O)c1cccc(N(C)C)c1)C2 | 26.7
CC(C)c1noc(-c2ccc(NCCCC3CCOC3)nc2)n1 (stereo unspecified) | 43.9
Cc1c(Br)c(C(=O)NC(C)c2ccccc2)nn1C (stereo unspecified) | -38.2
COC(=O)CC1CCN(C(=O)c2ccc(-n3nnnc3C)cc2)CC1 | 27
CCOc1ccc(C(=O)NCCCNc2ncccn2)cc1 | 41.5
COCCCn1ccc(NCc2ccc(NC(C)=O)cc2)n1 | 19.7
CCN(C(=O)c1ccc2nnc(C3CCN(C)C3)n2c1)C(C)C (stereo unspecified) | 27.6

— ChEMBL document CHEMBL4513216, “Probing the Open Global Health Chemical Diversity Library for Multistage-Active Starting Points for Next-Generation Antimalarials” (ACS Infect Dis, 2020)
